Assay results as given in PubChem BioAssay AID777 (Sanford-Burnham Center for Chemical Genomics, 2007).
About 19,000 (20%) of roughly 96,000 compounds were called active. A selection follows. A number with no mark means an inactive call.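 Rule for the calls: active = blocking of liver enzyme CYP2C9 beyond about 50% at 5 µM (limit read from the data); inactive = the rest.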

The compounds below were run against Cytochrome P450 2C9 (Homo sapiens) (UniProt P11712) (assay: blockers of cytochrome P450 2C9 activity – biochemical, luminescence, ADME assay, primary screen (AID 777)). Details: CYP2C9 Supersomes, luciferin-H conversion, at 5 µM, stronger effect = higher value.
Chain of Cytochrome P450 2C9 (Homo sapiens) (P11712 whole entry, looked up): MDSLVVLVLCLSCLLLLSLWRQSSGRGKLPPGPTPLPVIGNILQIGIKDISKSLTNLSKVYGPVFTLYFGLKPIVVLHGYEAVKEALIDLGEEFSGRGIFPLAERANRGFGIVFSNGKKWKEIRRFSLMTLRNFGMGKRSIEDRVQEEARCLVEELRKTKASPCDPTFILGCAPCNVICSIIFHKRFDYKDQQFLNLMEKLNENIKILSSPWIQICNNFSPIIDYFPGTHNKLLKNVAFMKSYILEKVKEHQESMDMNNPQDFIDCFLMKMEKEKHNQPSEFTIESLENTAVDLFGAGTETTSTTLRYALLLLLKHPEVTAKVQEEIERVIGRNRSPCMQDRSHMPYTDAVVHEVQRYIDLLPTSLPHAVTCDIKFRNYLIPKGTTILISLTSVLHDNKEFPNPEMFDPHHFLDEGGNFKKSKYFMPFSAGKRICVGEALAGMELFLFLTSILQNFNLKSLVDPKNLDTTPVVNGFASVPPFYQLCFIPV

Point of comparison: `Cn1c(CO)cnc1SCc1ccccc1`, inhibition 3.4%. Against it:
- CCc1ccc(NC(=O)CS(=O)CC(=O)NCCCc2ccccc2)cc1 (stereo not given) — higher, 38.5%
- CC(C)c1ccc(NC(=O)NC2CCCCC2)cc1 — lower, -33.8%
- COc1ccc(C2CC(=O)C=C(NCC3CCCO3)C2)cc1 (stereo not given) — higher, 9.3%
- O=C(OCN1C(=O)c2ccccc2C1=O)/C(=C\c1ccco1)NC(=O)c1ccccc1 — higher, 14%
- COC(=O)Nc1ncc(CN2CCCCC2)s1 — higher, 3.8%
- CCOP1(=O)C=C(C(C)(C)C)OC1c1ccc(F)cc1 (stereo not given) — lower, -21.5%
- c1ccc(CCn2nnnc2CN2CCN(C3CCCC3)CC2)cc1 — lower, -1.3%
- COCCn1nnnc1C(c1ccccc1Cl)N1CCN(c2ccccc2OC)CC1 (stereo not given) — higher, 39.5%
- Oc1ccccc1CNc1ncc(Br)cc1Br — lower, -39.9%
- CCOc1ccc(C(=O)NC2CCN(S(=O)(=O)CC)CC2)cc1 — lower, 2.4%
- CCOC(=O)N1CCC(Nc2c(NCCCN3CCN(CC)CC3)c(=O)c2=O)CC1 — lower, -19.9%
- CC1(C)Cc2ccccc2-c2nc(CN3CCOCC3)[nH]c(=O)c21 — higher, 15.5%
- Cc1nonc1NC(=O)c1ccccc1Br — lower, -27.2%
- O=C(Nc1nnc(-c2ccc(Cl)cc2)o1)c1ccccc1Br — higher, 26%
- CC(=O)NC1=NC(=O)CS1 — higher, 11.7%
- COC(=O)C1=CN(C)C=C(C(=O)OC)C1c1ccc(Cl)cc1Cl — higher, 28%
- COC(=O)CN1C(C)=Nc2ccc(Br)cc2C1c1ccccc1 (stereo not given) — lower, -8.5%
- COC(=O)Cc1nc2ccccc2[nH]1 — higher, 7.9%
- Clc1ccccc1SCc1nc2ccccc2[nH]1 — higher, 36.9%
- CC(CN1CCOCC1)c1ccccc1 (stereo not given) — lower, 2.7%
- CN(CC(=O)NC1CCCCC1)S(=O)(=O)c1ccc(Br)s1 — lower, -17.7%
- CCS(=O)(=O)n1nc(-c2ccc(OC)cc2)nc1SC — higher, 42.2%
- CSCCC(NC(=O)COc1ccccc1)C(=O)OCC(=O)c1cc2ccccc2o1 (stereo not given) — higher, 43.3%
- COc1ccc2ccccc2c1CNCc1ccccn1 — lower, -4.5%
- Cc1cc(C)c(C#N)c(SCc2ccccc2C(=O)O)n1 — higher, 9.5%
- Cc1cc(C)c(C#N)c(SCS(=O)c2ccc(C(C)(C)C)cc2)n1 (stereo not given) — lower, -50.8%
- CCCCN(C)Cc1c(C)[nH]c2ccc(Cl)cc2c1=O — lower, -10.7%
- O=C(O)CCC(=O)N(Cc1ccco1)c1nc(-c2ccccc2)cs1 — higher, 5.2%
- Cc1nnc(N(Cc2ccco2)C(=O)c2ccno2)s1 — higher, 11.2%
- O=C(Nc1ccccc1)N(Cc1cccnc1)Cc1ccco1 — higher, 35.5%
- COC(=O)c1ccc(Oc2nc(NC(C)C)nc(SC)n2)cc1 — higher, 37.2%
- O=C(CSc1nnc(-c2cccs2)n1Cc1ccccc1)N1CCc2ccccc2C1 — higher, 48%
- Cc1nnc(SCC(=O)N2CCc3ccccc3C2)s1 — lower, 0%
- Nn1c(Cc2cccc3ccccc23)nnc1SCC(=O)N1CC(=O)Nc2ccccc21 — lower, -64.6%
- Cc1nc(SCC(=O)Nc2cc(C)on2)c2c(C)c(C)sc2n1 — higher, 14%
- COc1ccc(OC)c(NC(=O)CCN2CCC(C)CC2)c1 — higher, 5.1%
- CCc1nnc(NC(=O)CCC(=O)NCc2ccccc2OC)s1 — lower, -14.5%
- Cc1ccsc1-c1nc(CSCC(=O)NCCN2CCCC2)c(C)o1 — higher, 7.3%
- CCOc1cc(-c2cc(-c3ccc(OC)cc3)nc(N)c2C#N)ccc1O — higher, 47.2%
- COc1ccc(C)cc1N(C)C(=O)c1coc(=O)c2ccccc12 — higher, 33.1%
- CC(C)NC(=O)CSc1nnc(COc2ccccc2Cl)o1 — lower, -39.2%
- CC1Cc2ccccc2N1C(=O)CSc1nc2ccccc2o1 (stereo not given) — higher, 28.2%
- O=C(CSc1nc2ccccc2o1)N1CCN(c2ccc(Cl)cc2)CC1 — lower, -11.9%
- Cc1cc(C)cc(OCc2nnc(SCC(=O)Nc3ccccc3)o2)c1 — lower, -3%
- O=C(NC(C(=O)NCCN1CCOCC1)C12CC3CC(CC(C3)C1)C2)C1CCCCC1 (stereo not given) — higher, 18.3%
- O=C(COc1ccc(Br)cc1F)NC1CCN(Cc2ccccc2)CC1 — higher, 28.8%
- CC(=O)Oc1cccc(N2C(=O)C3CC=C(Cl)CC3C2=O)c1 (stereo not given) — lower, 3.2%
- CCCCCCC(=O)N(O)C1CC(=O)N(c2ccccc2)C1=O (stereo not given) — lower, -18.5%
- Cc1cccn2c(=O)c3cc(C(=O)N4COCC4(C)C)n(C)c3nc12 — lower, -0.4%
- CCC(C)NC(=O)C1CCC(=O)N1Cc1ccc(C)cc1 (stereo not given) — lower, 3.2%
- O=C1c2ccccc2C(O)N1Cc1ccccc1Cl (stereo not given) — lower, -6.9%
- CCCOc1ccc(-c2nc(N)n[nH]2)cc1 — higher, 3.7%
- N=c1c2c(-c3ccccc3)c(-c3ccccc3)oc2ncn1Cc1ccco1 — higher, 45.2%
- CCc1nc2oc3ccccc3c(=O)c2c(=O)n1Cc1ccc(OC)cc1 — higher, 6.4%
- CC1CN(C(=O)c2ccc3c(c2)OCO3)OC(c2ccccc2)O1 (stereo not given) — higher, 35%
- FC(F)(F)c1cc(C(F)(F)F)c2ccc(N3CCN(c4ccccc4)CC3)nc2n1 — lower, -7.6%
- CCN1CCCC1CNC(=O)c1cc2c(=O)n(C)c3ccccc3c2n1C (stereo not given) — higher, 8.3%
- O=c1[nH][nH]c(=O)c2cc(N3CCCC3)ccc12 — lower, 2.6%
- Cc1ccc2nc(-c3ccccc3)cc(C(=O)O)c2c1 — higher, 34.4%
- COc1ccc(C(=O)NN(C)c2nc(-c3ccccc3)cc(C)c2S(C)(=O)=O)cc1 — higher, 13.3%
- CCCCN(CC)CCCNC(=O)CS(=O)(=O)Cc1nc(-c2cccc(OC)c2)oc1C — lower, -5.6%
- Cc1ccc(S(=O)(=O)Nc2nc(C)cc(-n3nc(C)cc3C)n2)cc1 — higher, 29.1%
- CC(=O)N1CCN(C(=O)c2cccc(S(=O)(=O)Nc3ccc(C)cc3)c2)CC1 — lower, 0.3%
- CN=C1SC(CC(=O)Nc2ccc(C(=O)O)cc2)C(=O)N1C (stereo not given) — higher, 8.3%
- CCCCOc1ccc(NC(=O)CSCC(=O)OCC)cc1 — lower, 0.4%
- CCOC(=O)C1CCCCN1Cc1ccc(OC)c(OC)c1OC (stereo not given) — higher, 29.7%
- COc1ccc2c(c1)CCc1c(C(=O)Nc3c(C)n(C)n(-c4ccccc4)c3=O)noc1-2 — higher, 14%
- COc1ccc2c(c1)CCc1c(C(=O)N3CCCC3)noc1-2 — lower, -6.1%
- CCOC(=O)c1cc(-c2ccc(Cl)s2)nc2c1c(C)nn2C — higher, 32.3%
- Cc1cc(C(F)F)n2nc(C(=O)Nc3ccc(S(=O)(=O)NC45CC6CC(CC(C6)C4)C5)cc3)nc2n1 — higher, 24.7%
- CCOc1c(OC)cc(C2C(C#N)=C(N)Oc3n[nH]c(-c4ccncc4)c32)cc1OC (stereo not given) — higher, 20.1%
- Cc1nc2ccc(C(=O)O)cc2[nH]1 — higher, 14.9%
- Cc1cc(Br)ccc1NC(=O)C1CCCO1 (stereo not given) — lower, -2.8%
- CCOC(=O)C1CN(S(=O)(=O)c2ccc(F)cc2)C1 — higher, 8.2%
- COc1ccc(OC)c(NC(=O)CC(Cc2ccccc2OC)C(=O)O)c1 (stereo not given) — higher, 40.6%
- C=CCCC(=O)Nc1nc(C)c(-c2csc(Nc3ccc(Cl)cc3)n2)s1 — higher, 38.2%
- CCCCCCC(=O)Nc1nc(C)c(-c2csc(Nc3cc(Cl)ccc3OC)n2)s1 — higher, 14.8%

In the case of `Cc1ccc(NC(=O)CS(=O)CC(=O)N(c2ccccc2)C(C)C(=O)NC2CCCC2)cc1` (stereo not given), the inhibition is reported as 77.9% (active).
For `COc1ccccc1N1CCN(Cc2nnnn2CCc2ccccc2)CC1`, the inhibition was 75% (active).
With `CCOC(=O)C1Cn2c(nc3c(c2=O)C(C)(CC)Cc2ccccc2-3)S1` (stereo not given) the inhibition was 94.8% (active).
With `O=C(Nc1ccc(-n2ccnc2P(=O)(O)c2ccccc2)cc1)c1ccccc1Br` the inhibition was 95.5% (active).
For `COC(=O)C1=C(C)N(C)C(C)=C(C(=O)OC)C1c1cccc(Br)c1`, the inhibition was 93.8% (active).
`c1ccc2c(CSCc3nc4ccccc4[nH]3)cccc2c1` was tested, and the inhibition was 85.1% (active).
In the case of `CCS(=O)(=O)n1nc(-c2ccccc2)nc1SCc1ccccc1`, the inhibition is reported as 87.9% (active).
In the case of `Cc1cc(C)c(C#N)c(SCc2ccc3c(c2)OCO3)n1`, the inhibition is reported as 90.5% (active).
`Cc1ccc(-c2csc(N(Cc3ccco3)C(=O)c3cccs3)n2)cc1` was tested, and the inhibition was 91.6% (active).
With `Cc1nc(SCC(=O)N2CC(=O)Nc3ccccc32)c2c(C)c(C)sc2n1` the inhibition was 55.2% (active).
In the case of `Cc1nc(SCC(=O)N2CCc3ccccc3C2)c2c(C)c(C)sc2n1`, the inhibition is reported as 55.9% (active).
With `CCSc1nc(-c2ccc(OC)cc2)cc(-c2ccc(OC)cc2)c1C#N` the inhibition was 75.3% (active).
With `O=C(CSc1nc2ccccc2o1)N1c2ccccc2Sc2ccc(Cl)cc21` the inhibition was 60.9% (active).
In the case of `Cc1ccccc1OCc1nnc(SCC(=O)N2c3ccccc3Sc3ccc(Cl)cc32)o1`, the inhibition is reported as 57.3% (active).
`CC1(C)CCCC2=C1CC1C(=O)N(c3ccccc3)C(=O)C1C2` (stereo not given) was tested, and the inhibition was 90.7% (active).
With `O=C(Nc1ccc(Br)cc1)C1CCC(=O)N1Cc1ccccc1Cl` (stereo not given) the inhibition was 89.5% (active).
For `CCOC(=O)C1=NNC2(c3ccc(Cl)cc3)C(=O)N(c3cc(C)cc(C)c3)C(=O)C12` (stereo not given), the inhibition was 64.1% (active).
With `Cc1nc(NNC(=O)c2ccccc2)cc(-c2ccccc2)n1` the inhibition was 62.7% (active).
In the case of `Cc1ccc(S(=O)(=O)Nc2ccc3ncccc3c2)cc1`, the inhibition is reported as 84.1% (active).
In the case of `COc1ccc2c(c1)CCc1c(C(=O)N3CCc4ccccc4C3)noc1-2`, the inhibition is reported as 73.7% (active).
With `COc1ccc(/C=C2\CCCC3C2=NN(C(=O)c2scnc2C)C3c2ccc(OC)cc2)cc1` (stereo not given) the inhibition was 83.4% (active).
For `CCCCC(=O)Nc1nc(C)c(-c2csc(Nc3ccc(Cl)cc3)n2)s1`, the inhibition was 57.3% (active).
